HT1080 IDH1KD tx = qHTS for induction of synthetic lethality in tumor cells producing 2HG: qHTS for the HT-1080-IDH1KD cell line | HT-1080 IDH1 knockdown viability, ATP luminescence, 48 h | Potency, µM (highest dose often 46.1 µM), inactives show at the highest dose activity, negative = toxicity, usual class: cytotoxic | 2% of 360,000 active | AID 686971, 2013;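 note: potency is the fitted concentration of half-maximal effect; 0% = DMSO wells and -100% = cell-free medium wells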
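After a 2 h attachment period, IDH1KD HT-1080 cells took pin-transferred compound for 48 h at 37 °C; ATP-based luminescence after 10 min room-temperature reagent incubation reported viability.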
TDP1 cell noCPT = qHTS for Inhibitors of human tyrosyl-DNA phosphodiesterase 1 (TDP1): qHTS in cells in absence of CPT; DT40 Tdp1-/- hTDP1 cells, no CPT, ATP luminescence, 48 h; 15% of 420,000 active; Potency, µM (titrated, usually from 46.2 µM), inactives show at the highest dose activity change, negative = growth inhibition, usual class: inhibitors; note: potency is the fitted concentration of half-maximal effect; nearly all actives have a fitted effect of over 55% in size
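DT40 Tdp1-/-;hTDP1 cells, no CPT (DMSO vehicle only), 400 cells/well; compounds pin-transferred; ≥48 hr, 37 °C; CellTiter-Glo 30 min RT dark, luminescence read.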
TDP1 cell CPT = qHTS for Inhibitors of human tyrosyl-DNA phosphodiesterase 1 (TDP1): qHTS in cells in presence of CPT; chicken DT40 Tdp1-/-;hTDP1 cells + 20 nM CPT, ATP luminescence, 48 h; Potency, µM (series often up to 46.2 µM), without a hit: at the highest dose activity change, negative = growth inhibition, most hits filed as inhibitors; 12% of 420,000 active; AID 686979, 2013; note: potency is the fitted concentration of half-maximal effect; nearly all actives have a fitted effect of over 55% in size
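Chicken DT40 Tdp1-/- cells stably complemented with human TDP1 were seeded at 400 cells/well in medium containing 20 nM camptothecin, exposed to pin-transferred compounds, and grown at 37 °C for at least 48 hr. Viability was read as ATP luminescence.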
HT1080NT lethal = qHTS for induction of synthetic lethality in tumor cells producing 2HG: qHTS for the HT-1080-NT fibrosarcoma cell line. 1.6% of 360,000 active. HT-1080-NT fibrosarcoma viability, CellTiter-Glo ATP luminescence, 48 h. Potency, µM (top dose mostly 46.1 µM), inactives show at the top dose activity, negative = less viability, usual class: cytotoxic;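 note: NT is the 2HG producing partner of a matched IDH1 knockdown line; potency is the fitted concentration of half-maximal effect; 0% = DMSO-treated cells and -100% = media-only wells without cells; nearly all actives have a fitted effect of over 55% in size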
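Compounds were tested in concentration-response format on HT-1080-NT cells for 48 hours at 37 degrees C. Cell viability came from CellTiter-Glo luminescence; curves were classified by r2, response magnitude and activity.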
IL1B secr inh = qHTS for Inhibitors of Inflammasome Signaling: IL-1-beta AlphaLISA Primary Screen | activity change, % at 57.5 µM | THP-1 LPS/ATP IL-1B secretion, AlphaLISA, 16 h; active compounds read low | 4.7% of 360,000 active; in the data active = activity change below about -50%; inconclusive = mostly about -30% to -49%
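Secreted IL-1B measured by AlphaLISA bead assay after 16 h compound exposure of THP-1 cells; compounds (final up to 57.5 uM) added 1 h before LPS (250 ng/mL) and ATP (1.25 mM) stimulation; lower signal means less secretion.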
The depositor's hits bear a star; ? = inconclusive; / = no result shown; [ ] = dose if it differs, or a comment. Only some compounds are listed: those with a hit (about 19% of all), similar ones and a draw of the others. Unless noted, calls come from the whole dose curve; as a rule, active = well fitted curve in the direction sought with a large enough effect; inconclusive = small, poorly fitted or top-dose-only effect, or another doubt; inactive = no such curve, though single readings can be large; an effect the other way counts as inactive or inconclusive. Unless noted, % is set by controls: 0 for no effect and ±100 for the full control effect.

SMILES	HT1080 IDH1KD tx	TDP1 cell noCPT	TDP1 cell CPT	HT1080NT lethal	IL1B secr inh
CC(C)N(C(=O)CSc1cn(CC(=O)N2CCCCCC2)c2ccccc12)C(C)C	/	18.4µM*	?	/	/
Cc1ccc(N2CC(C(=O)NCCS(=O)(=O)N3CCN(c4ccccc4)CC3)CC2=O)cc1C (stereo unspecified)	13.1%	3.0%	1.4%	7.3%	-5.0
CN(C)c1ccc(/C=C/c2ccnc3ccc(I)cc23)cc1	/	3.98µM*	3.16µM*	/	/
COc1cccc(OCC(=O)Nc2c3c(nn2-c2ccccc2)CS(=O)(=O)C3)c1	3.8%	-10.0%	-25.6%	-13.4%	-10.9
c1ccc(-c2ncc(CSc3nncn3-c3ccccc3)s2)cc1	-1.1%	18.4µM*	?	2.2%	0.0
CCOc1ccccc1-c1nc(SCC(=O)c2ccc(OC)c(Br)c2)n[nH]1	/	-5.4%	-15.5%	/	/
O=C(NCc1ccco1)c1ccc(Cn2c(SCc3ccccc3)nc3cccnc32)cc1	/	25.9µM*	4.11µM*	/	/
CCc1ccc(NC2=CC(=O)C(=O)c3ccccc32)cc1	-3.0%	2.91µM*	2.31µM*	-2.8%	-86.9*
CN(CC(=O)Nc1ccccc1Br)C(=O)CNC(=O)c1ccc(Oc2ccccc2)cc1	-4.9%	?	?	-3.5%	5.3
CCN(CC)S(=O)(=O)c1cccc(C(=O)NNC(=O)c2ccc3[nH]c(=O)c(=O)[nH]c3c2)c1	3.3%	-4.2%	-4.3%	1.3%	14.4
CCOc1cc(N2CCOCC2)c(OCC)cc1NC(=O)c1ccc(OC(C)C)cc1	-1.9%	20.6µM*	?	1.5%	7.2
COc1ccc(NC(=O)C2CC(=O)OC23CCOC(C)(C)C3)cc1 (stereo unspecified)	6.2%	0.7%	12.1%	11.5%	-1.8
CC(=O)Nc1ccc(NC(=O)Cc2ccc(S(=O)(=O)N3CCCCC3)s2)cc1	-0.1%	?	?	-2.0%	24.1
O=C1c2ccccc2C(=Nc2ccccc2)C1c1cccc(Br)c1 (stereo unspecified)	-18.5%	?	10.3µM*	-3.3%[9.24 µM]	54.4
O=C1/C(=C/c2ccccc2)Oc2cc(OC(=O)N3CCOCC3)ccc21	11.5%	?	?	11.0%	-68.2*
O=C(N/N=C/c1ccc(O)c(O)c1)c1cccc(S(=O)(=O)N2CCCC2)c1	-16.7%	?	-23.7%	0.7%	5.9
CCN(CC)c1ccc(NC(=O)Nc2ccccc2)cc1	-7.9%	?	-8.0%	-6.7%	?
COCCOC(=O)c1[nH]c2c(c1C)C(=O)CC(c1cccs1)C2 (stereo unspecified)	4.61µM*	1.3µM*	1.16µM*	?	89.9
CCOC(=O)N1CCN(C(=O)c2cccc(OC)c2O)CC1	-5.7%	-6.6%	-4.9%	1.1%	-26.7
CC(=O)Oc1ccc2nc(-c3ccc(Br)o3)oc(=O)c2c1	-8.6%	-7.2%	-12.5%	3.1%	8.0
CN1CCN(C(=O)/C=C/c2ccc(C#N)cc2)CC1	0.3%	-11.5%	12.3%	-1.9%	16.5
COc1ccc(Cn2c(=O)[nH]c3cc(C(=O)N4CCN(c5ccc(C(C)=O)cc5)CC4)ccc3c2=O)cc1	-12.1%	14.6µM*	?	-13.4%	26.8
CCCCc1cc(=O)oc2cc(C)cc(O)c12	0.0%	?	?	-13.4%	-15.4
Cc1[nH]c2ccccc2c1N=Nc1ccc(F)cc1	?	?	?	20.6µM*	?
COc1cc(-c2cc(C)c3cccc(OC)c3n2)cc2c1OCCN(C(=O)CCn1ccc(C)n1)C2	/	23.1µM*	-15.6%[9.04 µM]	/	/
SMILES	HT1080 IDH1KD tx	TDP1 cell noCPT	TDP1 cell CPT	HT1080NT lethal	IL1B secr inh
C/C(=N\NC(=S)NC(C)C)c1ccc2c(c1)OCCO2	-3.0%	6.51µM*	1.3µM*	10.0%	-79.2*
COc1ccc(-c2cccc(NS(=O)(=O)c3cc(C)ccc3OC)c2)nn1	/	23.1µM*	16.4µM*	/	/
CC(C)c1ccc(C2OCC(C)([N+](=O)[O-])CO2)cc1 (stereo unspecified)	0.4%	?	-17.6%	3.8%	1.3
c1ccc(CNc2ccc3c(c2)ncn3C2CCCCC2)nc1	6.8%	?	?	4.5%	-22.3
CCOC(=O)N1CCN(C(=O)C[C@@H]2C[C@@]3(C(=O)OCC)CCCC=C3N(Cc3ccco3)C2=O)CC1	-0.8%	?	-14.6%	3.6%	-4.8
COc1cc(=O)n2c(c1C(=O)N(C)Cc1nonc1C)CCN(Cc1ccc(C)cc1C)CC2	/	?	-15.0%[9.04 µM]	/	/
O=C(Nc1cccc(Cl)c1)NC1CCN(C2CCCCC2)C1 (stereo unspecified)	-29.2%	?	-3.0%	-26.3%	-8.9
Cc1ccc(OCC(=O)Nc2ccccc2N2CCCC2)c(C)c1	-4.1%	29.1µM*	?	0.7%	?
CCC(Sc1ncnc2sc3c(c12)CCCC3)C(=O)OC(C)C (stereo unspecified)	/	?	18.4µM*	/	/
CSc1nc(NCc2ccccc2)c2c3c(sc2n1)CN(C)CC3	?	23.1µM*	23.1µM*	?	?
COc1ccc(N2CCN(CC(=O)Nc3ccccc3C(=O)NC(C)c3ccccc3)CC2)cc1 (stereo unspecified)	-5.3%	20.6µM*	?	-0.7%	-28.2
Cc1ccc2[nH]c(C)cc(=S)c2c1	23.1µM*	16.4µM*	13µM*	?	-69.2*
Cn1c(N)c(C(=O)COC(=O)/C=C/c2ccccc2)c(=O)n(C)c1=O	20.2%	?	-23.5%	16.8%	0.9
CC(=O)c1ccc(N2CCN(C(=O)CCC(=O)c3cccs3)CC2)cc1	-3.7%	-29.7%	-18.6%	6.6%	-1.1
CC(Cc1ccccc1)C(=O)N(C)Cc1cccnc1 (stereo unspecified)	25.6%	-5.1%	-3.6%	?	-1.0
CN(C)CCCNc1nc2cc(-c3cccc(Cl)c3)sc2c(=O)n1C	16.4µM*	?	?	?	-24.8

Screens from PubChem BioAssay.
